# Source: PubChem BioAssay (Tox21)
# Results filed as inconclusive are left out. A number with no mark means an inactive call. Active and inactive are the calls of the source. Calls come from the whole dose curve.
# Target: Acetylcholinesterase (Homo sapiens) (UniProt P22303)
# Assay: Acetylcholinesterase (AChE) small molecule antagonists: fluorescence cell-based qHTS assay (AID 1347398); note: nearly all actives have a fitted effect of over 50% in size
# Conditions: SH-SY5Y cells; Potency: AChE activity; outcome: AChE activity; series mostly up to 115 µM; activity change, negative = inhibition: at the top concentration
# In short: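 Human SH-SY5Y cells were plated overnight at 37 C, exposed to compound for 30 min at 37 C, 5% CO2, then given acetylthiocholine plus Thiolite Green for 40 min at room temperature; thiocholine fluorescence (Ex/Em 490/520 nm) reports endogenous AChE activity.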
# % is set by controls: 0 for no effect and ±100 for the full control effect.
# Chain of Acetylcholinesterase (Homo sapiens) (P22303 whole entry, looked up): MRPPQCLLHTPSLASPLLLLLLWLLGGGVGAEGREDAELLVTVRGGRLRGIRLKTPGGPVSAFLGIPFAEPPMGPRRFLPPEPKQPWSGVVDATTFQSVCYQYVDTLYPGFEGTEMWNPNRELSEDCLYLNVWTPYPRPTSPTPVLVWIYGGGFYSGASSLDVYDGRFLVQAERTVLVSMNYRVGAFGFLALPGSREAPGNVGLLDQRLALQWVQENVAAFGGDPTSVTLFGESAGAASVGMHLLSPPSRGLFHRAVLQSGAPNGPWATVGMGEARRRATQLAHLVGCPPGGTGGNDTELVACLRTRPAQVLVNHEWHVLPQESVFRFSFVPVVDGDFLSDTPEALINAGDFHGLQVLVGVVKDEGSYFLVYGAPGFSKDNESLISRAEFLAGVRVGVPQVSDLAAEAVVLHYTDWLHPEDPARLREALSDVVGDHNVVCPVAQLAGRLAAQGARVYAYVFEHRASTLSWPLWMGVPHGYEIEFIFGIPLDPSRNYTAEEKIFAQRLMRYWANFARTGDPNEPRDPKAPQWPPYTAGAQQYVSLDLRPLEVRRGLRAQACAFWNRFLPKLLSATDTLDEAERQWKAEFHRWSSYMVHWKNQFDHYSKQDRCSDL
Structure (SMILES),"activity change, negative = inhibition",Potency
CNC1CCCN(c2c(F)cc3c(=O)c(C(=O)O)cn(C4CC4)c3c2OC)C1 (stereo not given),3.11% [at 53.7 µM],
C=CC(=O)OCC(O)COc1ccccc1 (stereo not given),-0.543%,
CC(C)CC(=O)C1C(=O)c2ccccc2C1=O,-7.86%,
C/C=C\C/C=C/CCCCCCCCOC(C)=O,-21.5%,
C/C=C(\C)C(C)=O,0.842%,
COc1ccc(S(=O)(=O)N2C(=O)[C@@](c3ccccc3OC)(N3C[C@H](O)C[C@H]3C(=O)N(C)C)c3cc(Cl)ccc32)c(OC)c1,2.84%,
O=C(c1ccccc1O)c1ccccc1O,-1.41%,
OC1OC[C@@H](O)[C@H](O)[C@H]1O (stereo not given in full),10.5%,
c1ccc(SCCSc2ccccc2)cc1,-1.89%,
Brc1nc2ccccc2s1,,inactive
N[C@H]1C(O)O[C@H](CO)[C@H](O)[C@@H]1O (stereo not given in full),0.254%,
Clc1ccc2cc3ccccc3cc2c1,-4.11%,
c1ccc(SSc2ccccc2)cc1,-0.357%,
O=C1CCCCCN1SSN1CCCCCC1=O,-14.1%,
CCn1ccc(NS(=O)(=O)c2ccc(N)cc2)nc1=O,-0.734% [at 53.7 µM],
CC1(C)Oc2ccc(C#N)cc2[C@@H](N2CCCC2=O)[C@@H]1O,3.06% [at 53.7 µM],
CC1CCC2CC1C2(C)C (stereo not given),,inactive
C[Si](NC1CCCCC1)(NC1CCCCC1)NC1CCCCC1,5.35%,
CC(C)(C)C1=CC(=O)C(C(C)(C)C)=CC1=O,2.51% [at 53.7 µM],
N[C@H](C(=O)O)c1ccc(O)cc1,10.4% [at 23.8 µM],

Structure (SMILES),"activity change, negative = inhibition",Potency
CC(=O)Nc1c(I)cc(I)c(C(=O)O)c1I,10.5% [at 53.7 µM],
CCCCNS(=O)(=O)c1ccccc1,,inactive
O=c1[nH]c(=O)c2[nH]c(=O)[nH]c2[nH]1,6.44% [at 10.5 µM],
CCN(CC)C(=O)C1CN2CCc3cc(OC)c(OC)cc3C2CC1OC(C)=O (stereo not given),3.91% [at 53.7 µM],
O=C(CCCCCCCCC#CI)Oc1ccccc1,2.14% [at 53.7 µM],
CCCCCCCCCCOS(=O)(=O)O,-0.963%,
CCCCCCCC/C=C\CCCCCCCC(=O)OCCOC(=O)CCCCCCC/C=C\CCCCCCCC,-22.9%,
CCCCCCOC(=O)CCCCCCCC(=O)OCCCCCC,-4.32%,
CC(=O)OCC(C)C,-6.96%,
O=C(O)c1ccccc1,,inactive
CC(C)(C)CCCCCCOC(=O)c1ccccc1C(=O)OCCCCCCC(C)(C)C,-8.66%,
CC(C)CC(C)CC(O)CC(C)C (stereo not given),,inactive
COc1ccc(Br)c(C)c1,7.41%,
O=C(O)CS,,inactive
CCCn1cnc2c1c(=O)n(CCCCC(C)=O)c(=O)n2C,-3.64% [at 53.7 µM],
C[N+](C)(C)CCOC(=O)CCC(=O)OCC[N+](C)(C)C,-8.22% [at 53.7 µM],
CCN(CC)CCSC(=O)C(c1ccccc1)c1ccccc1,5.37% [at 53.7 µM],
CCCc1ccc(OCC(=O)N2CCN(C(=O)COc3ccc(CCC)cc3OC)CC2)c(OC)c1,-7.7% [at 53.7 µM],
CCCC/C=C/C=C\C=O,-8.09%,
CCCCCCCCCCCCCCCC(=O)O,,inactive
